From PubChem BioAssay
ALOX12 inhib – inhibitors of human 12-lipoxygenase (ALOX12); 0.12% of 150,000 active; Potency, µM (top dose mostly 57.1 µM), most hits filed as inhibitors; purified 12-hLO, xylenol orange hydroperoxide absorbance; note: nearly all actives have a fitted effect of over 55% in size
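Purified human 12hLO (150 nM final) was preincubated with compounds for 15 min at room temperature in 25 mM Hepes pH 7.0, 0.01% Triton X-100, then reacted with 40 uM arachidonic acid for 30 min. Hydroperoxide was detected with ferrous iron/xylenol orange.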
ALOX15B inhib – 15-hLO-2 (ALOX15B) enzyme inhibition | O15296 | purified 15hLO-2, xylenol orange hydroperoxide absorbance | Potency, µM (titrated, usually from 57.1 µM), actives largely listed as inhibitors | 0.56% of 110,000 active | AID 881; note: nearly all actives have a fitted effect of over 60% in size
Target sequence (O15296 whole entry, looked up): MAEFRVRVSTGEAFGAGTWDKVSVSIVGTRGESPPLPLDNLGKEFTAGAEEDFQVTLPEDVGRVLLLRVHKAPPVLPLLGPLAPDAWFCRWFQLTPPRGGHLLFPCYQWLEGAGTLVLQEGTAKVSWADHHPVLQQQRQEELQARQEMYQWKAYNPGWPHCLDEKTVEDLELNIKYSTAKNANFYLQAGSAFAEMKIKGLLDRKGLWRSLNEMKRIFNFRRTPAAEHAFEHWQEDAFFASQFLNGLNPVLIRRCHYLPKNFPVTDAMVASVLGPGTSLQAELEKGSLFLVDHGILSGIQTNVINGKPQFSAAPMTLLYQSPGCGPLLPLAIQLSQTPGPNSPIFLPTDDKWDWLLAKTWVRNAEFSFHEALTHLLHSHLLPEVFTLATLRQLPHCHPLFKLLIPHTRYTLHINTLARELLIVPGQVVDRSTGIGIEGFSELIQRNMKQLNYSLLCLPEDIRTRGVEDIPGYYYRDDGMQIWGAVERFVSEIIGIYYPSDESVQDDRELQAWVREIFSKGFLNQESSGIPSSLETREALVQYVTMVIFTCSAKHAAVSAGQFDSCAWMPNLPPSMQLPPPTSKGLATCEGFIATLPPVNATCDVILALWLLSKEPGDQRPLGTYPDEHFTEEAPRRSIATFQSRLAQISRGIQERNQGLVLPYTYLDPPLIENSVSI
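Screening format was qHTS against 50 nM purified 15hLO-2 in Hepes pH 7.5 with detergent. Activity follows hydroperoxide formation from 45 uM arachidonic acid, measured as 573:405 nm absorbance ratio of the ferric-xylenol orange complex.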
IMPase Li inh – IMPase inhibition in cells with lithium potentiation | 0.35% of 210,000 active | AID 1457 | CHO-M1 cells, IP1 TR-FRET (IP-One), carbachol + lithium | Potency, µM (series often up to 59.4 µM), actives largely listed as inhibitors;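 note: IP1 builds up when IMPase is blocked and the TR-FRET signal falls; nearly all actives have a fitted effect of over 50% in size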
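IP1 accumulation measured by competitive TR-FRET in lysed CHO-M1 cells after 30 min compound exposure at 37C, with a small lithium addition to potentiate weak responses. Hill-equation AC50 from ratio and donor-channel data.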
HPGD inh – blocks human HPGD enzyme activity; 4.3% of 150,000 active; purified HPGD, NADH fluorescence kinetic, PGE2 substrate; Potency, µM, hits mostly inhibitors; active = well fitted inhibition curve with a large enough effect, not every such curve was filed as active; inconclusive = small, poorly fitted or top-dose-only effect, or another doubt; inactive = no such curve, though single readings can be large or run the other way
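NADH formation kinetics: reaction with 30 uM PGE2 and 1 mM NAD+ (final), 20 nM enzyme, Tris-HCl pH 8 with Tween 20, after 15 min compound preincubation at room temperature. Fluorescence change, last versus first of five reads.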
PNC inhibitor – blocks assembly of the perinucleolar compartment | activity change (PNC), negative = inhibition, % at 10 µM | AID 2417 | 3.1% of 140,000 active | PC3M PTB-GFP, PNC prevalence imaging, 16 h; active compounds read low;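 active = readout at or below -70, meaning at least 70% loss of cells showing the perinucleolar compartment, a nuclear body marking cancer cells; inconclusive = readout between -30 and a set limit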
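Read-out is percentage of cells bearing a perinucleolar compartment, from automated 20x imaging of fixed, Hoechst-stained PC3M PTB-GFP cells. Cells were seeded 4 h, then exposed 16 h to compound (23 nl of library stock) in duplicate plates.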
IMPase cell inh – cell-permeable inhibitors of inositol monophosphatase (IMPase). inhibition (IP1 accumulation), % at 46.1 µM. P97697. CHO-M1 cells, IP1 accumulation, HTRF TR-FRET ratio. 120,000 tested, under 10 active; active = well fitted curve in the direction sought with a large enough effect in the signal ratio, not every such curve was filed as active; inconclusive = small, poorly fitted or top-dose-only effect, or a change in a side signal; inactive = no such curve, though single readings can be large or run the other way; the % refers to the signal ratio;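 note: cells stimulated with carbachol in lithium chloride buffer; higher means more IMPase inhibition seen as more IP1 and lower FRET ratio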
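Measured: the HTRF emission ratio (665/620 nm) plus the 620 nm donor channel, each fitted to the Hill equation to give AC50. Cells were CHO-M1 given compounds up to 46 uM and a 30 min carbachol stimulation at 37C.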
Large screens that a line does not name were inactive; ! = a repeat was not active. This is a sample that favours compounds with a hit; in the whole collection about 5.4% have one here. Unless noted, calls come from the whole dose curve; as a rule, active = well fitted curve in the direction sought with a large enough effect; inconclusive = small, poorly fitted or top-dose-only effect, or another doubt; inactive = no such curve, though single readings can be large; an effect the other way counts as inactive or inconclusive.

[Cl][Pd][Cl].[S-]C1=C2N=CN[C-]2[NH+]=C[N-]1.[S-]c1ncnc2[nH]cnc12	none (no result: ALOX12 inhib, ALOX15B inhib, PNC inhibitor, IMPase cell inh)
ClC(Cl)C(Cl)Cl	none (no result: PNC inhibitor, IMPase cell inh)
CCSCC[C@H](N)C(=O)O	none (no result: PNC inhibitor, IMPase cell inh)
CCCCC/C=C\C/C=C\C/C=C\C/C=C\CCCC(=O)Nc1ccc(O)cc1	HPGD inh 35µM (no result: PNC inhibitor)
Cc1ccc(/C=C2\C(=O)NC(=O)N(CCc3ccc(F)cc3)C2=O)o1	HPGD inh 3.55µM, PNC inhibitor inconclusive (no result: ALOX15B inhib)
CCc1c(C)nc(N)nc1N1N=C1SCC(=O)OC	none (no result: ALOX12 inhib, ALOX15B inhib, HPGD inh, PNC inhibitor, IMPase cell inh)
C=C(C)[C@H]1CN[C@H](C(=O)O)[C@@H]1CC(=O)O	none (no result: PNC inhibitor)
O=C1NC(=O)C(=Cc2cc(Cl)ccc2OCc2ccc(C(=O)O)cc2)C(=O)N1	none (no result: ALOX12 inhib, ALOX15B inhib, HPGD inh, PNC inhibitor, IMPase cell inh)
COc1cc(/C=C2/C(=O)N(c3ccccc3)N=C2C)ccc1OS(=O)(=O)c1ccccc1	HPGD inh 20µM, PNC inhibitor inconclusive (no result: ALOX15B inhib, IMPase cell inh)
CC(=O)c1ccc2c(c1)C1C(Cl)C(Sc3ccccc3[N+](=O)[O-])CC1C(c1ccccc1[N+](=O)[O-])N2 (stereo unspecified)	ALOX12 inhib inconclusive, HPGD inh inconclusive, PNC inhibitor inconclusive (no result: ALOX15B inhib)
CC1(C)[C@@H]2CC[C@]1(C)CN(CCC[N+](C)(C)C)C2	none (no result: PNC inhibitor, IMPase cell inh)
CCCCCCN=C(C)c1c(O)n(Cc2ccccc2)c(=O)[nH]c1=O	PNC inhibitor -111.4
COC(=O)C1CN(C#N)N(c2ccc(Cl)cc2)C12c1ccccc1-c1ccccc12 (stereo unspecified)	HPGD inh 14.1µM, PNC inhibitor inconclusive (no result: ALOX15B inhib)
CC(=NCCN1CCCCC1)c1c(O)n(Cc2ccccc2)c(=O)[nH]c1=O	none
CN1C(=O)C(=Cc2ccccc2Oc2ccc(Cl)cc2)C(=O)N(C)C1=O	HPGD inh 25µM
Cc1nc2ccc(Nc3nc4cc(S(=O)(=O)N5CCOCC5)ccc4o3)cc2s1	HPGD inh 8.9µM, PNC inhibitor inconclusive
Nc1ccc([As](=O)(O)O)cc1	none (no result: ALOX15B inhib, IMPase cell inh)
O=C1NC(=O)N(CCc2ccc(F)cc2)C(=O)/C1=C\C=C\c1ccccc1	none (no result: ALOX12 inhib, ALOX15B inhib, HPGD inh, PNC inhibitor, IMPase cell inh)
CC(=O)c1ccc2c(c1)C1C(Cl)C(Sc3ccccc3[N+](=O)[O-])CC1C(c1ccccc1)N2 (stereo unspecified)	PNC inhibitor -96.5, IMPase cell inh inconclusive
CC(=Nc1c(C)n(C)n(-c2ccccc2)c1=O)c1c(O)n(Cc2ccccc2)c(=O)[nH]c1=O	HPGD inh 20µM
CC(=O)[O-].CC(=O)[O-].O.O.O.[Pb+2]	none (no result: PNC inhibitor, IMPase cell inh)
CCOC(=O)C1=C(C)NC(C)=C(C(=O)OC)[C@@H]1c1cccc(Cl)c1Cl	HPGD inh inconclusive (no result: PNC inhibitor)
CC(=O)Nc1ccccc1C(=O)OCc1ccc(C(=O)c2ccccc2)cc1	HPGD inh 25.1µM
CCOc1cc(C=C2C(=O)NC(=O)NC2=O)ccc1OCC(=O)N1CCOCC1	none (no result: ALOX15B inhib, IMPase cell inh)
CCOP(=S)(OCC)Oc1ccc([N+](=O)[O-])cc1	none (no result: PNC inhibitor, IMPase cell inh)
C=CCN1C(=O)/C(=C/c2cc(C)n(-c3cccnc3)c2C)C(=O)NC1=S	HPGD inh 10µM (no result: ALOX15B inhib, IMPase cell inh)
Cc1c([C@@H](C)C2NC[C@H](C)C[C@@H]2O)ccc2c1C[C@@H]1[C@H]2CC=C2C[C@@H](O)CC[C@@]21C (stereo partly specified)	none (no result: ALOX12 inhib, ALOX15B inhib, PNC inhibitor, IMPase cell inh)
CSc1ccc2c(c1)c(CCN)c(C)n2Cc1ccccc1Cl	none (no result: PNC inhibitor, IMPase cell inh)
C=CCN1C(=O)NC(=O)/C(=C/c2ccc(OC)c(CSc3ccccn3)c2)C1=O	HPGD inh 28.2µM
O=C(c1sc2ccccc2c1Cl)N1CCC2(CC1)OCCO2	HPGD inh 14µM
C=C(C)c1ccccc1 (tested in a mixture with another compound)	none (no result: PNC inhibitor, IMPase cell inh)
CC(=O)O/C(=C1/C[C@H]2[C@@H]3CC=C4C[C@@H](OC(C)=O)CC[C@]4(C)[C@@H]3CC[C@]2(C)C1=O)C(F)(F)F	none (no result: PNC inhibitor, IMPase cell inh)
O=C(O)[C@H]1[O][Sb][O][C@@H](C(=O)O)C1O (stereo partly specified)	none (no result: PNC inhibitor, IMPase cell inh)
C[C@@]12CC[C@H](O[C@@H]3O[C@H](CO)[C@@H](O)[C@H](O)[C@@H]3O)C[C@@H]1CC[C@H]1[C@H]2CC[C@@]2(C)[C@@H](C3=CCOC3=O)CC[C@]12O	none (no result: PNC inhibitor, IMPase cell inh)
CN1C(=O)C(=Cc2ccccc2OCc2ccc(Cl)cc2)C(=O)N(C)C1=O	HPGD inh 22µM (no result: ALOX15B inhib, IMPase cell inh)
CCCCC/C=C\C/C=C\C/C=C\C/C=C\CCCC(=O)Nc1ccc(O)cc1C	HPGD inh inconclusive (no result: PNC inhibitor, IMPase cell inh)
CSc1ncc(/C=C2/C(=O)NC(=O)N(C)C2=O)cn1	none
COc1ccc(-c2cc(C(F)(F)F)n3nc(C(=O)N4CCC5(CC4)OCCO5)cc3n2)cc1OC	HPGD inh 12.6µM
CCNCCC1(CC)C(=O)NC(=O)NC1=O	none (no result: PNC inhibitor, IMPase cell inh)
NC(N)=NCCN=C(N)N	none (no result: PNC inhibitor, IMPase cell inh)
COc1ccc2c(c1)c(CCN1CCOCC1)c(C)n2C(=O)c1cccc(Cl)c1Cl	HPGD inh 28µM (no result: PNC inhibitor, IMPase cell inh)
CCCCC1C(=O)NC(=S)NC1=O	HPGD inh 13µM (no result: ALOX15B inhib)
CN(N=O)c1cc(O)ccc1O	HPGD inh 14.1µM (no result: PNC inhibitor)
CCOC(=O)c1ccc(-n2c(N)c(C(=O)NCC3CCCO3)sc2=S)cc1 (stereo unspecified)	HPGD inh 7.9µM, PNC inhibitor inconclusive
CCOc1cc(C=C2C(=O)NC(=O)NC2=O)ccc1OS(=O)(=O)c1ccccc1	HPGD inh 12.6µM
CCCc1[nH]nc2c1C1(C(=O)N(CC(N)=O)c3ccccc31)C(C(=O)OC)=C(N)O2 (stereo unspecified)	PNC inhibitor -91, IMPase cell inh inconclusive
COc1ccc(/C=C2\C(=O)NC(=S)N(C)C2=O)cc1C	none (no result: ALOX12 inhib, ALOX15B inhib, HPGD inh, PNC inhibitor, IMPase cell inh)
